Measured values taken from the supplement of paper PMC6555819.

Experiments:
Assay in all cases: PBM binding z-score (relative to random genomic background probes); higher = stronger binding; sequences stand for … in GC…GCGATTGACAGCGTAGAATGAAGG
[1] = test system: FXR:RXRa (NR concentration 270 nM, RXRa partner concentration 90 nM)
Outline: (§1)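 Antibodies against each partner of ligand-free nuclear receptor dimers (one per run) detected binding on custom Agilent 4×180K protein-binding microarrays after 1 h incubation. The double-stranded probes had 34-nt variable regions carrying direct-repeat seeds, single-nucleotide variants, half-site ablations and random human genomic background sequences. Binding z-scores, from regression-normalized fluorescence, use the random background probes as reference.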

[2] = test system: LXRa:RXRa (NR concentration 270 nM, RXRa partner concentration 90 nM)
Outline: as §1

[3] = test system: LXRa homodimer (NR concentration 270 nM)
Outline: as §1

[4] = test system: LXRb:RXRa (NR concentration 270 nM, RXRa partner concentration 90 nM)
Outline: as §1

[5] = test system: LXRb homodimer (NR concentration 270 nM)
Outline: as §1

[6] = test system: PPARa:RXRa (NR concentration 270 nM, RXRa partner concentration 90 nM)
Outline: as §1

[7] = test system: PPARg:RXRa (NR concentration 180 nM, RXRa partner concentration 90 nM)
Outline: as §1

[8] = test system: PPARg:RXRa 270nM:90nM, anti-RXR (NR concentration 270 nM, RXRa partner concentration 90 nM)
Outline: as §1

[9] = test system: PPARg:RXRa 30nM:10nM, anti-RXR (NR concentration 30 nM, RXRa partner concentration 10 nM)
Outline: as §1

[10] = test system: PPARg:RXRa 90nM:30nM, anti-RXR (NR concentration 90 nM, RXRa partner concentration 30 nM)
Outline: as §1

| Sequence | PBM binding z-score [1] | PBM binding z-score [2] | PBM binding z-score [3] | PBM binding z-score [4] | PBM binding z-score [5] | PBM binding z-score [6] | PBM binding z-score [7] | PBM binding z-score [8] | PBM binding z-score [9] | PBM binding z-score [10] |
| --- | --- | --- | --- | --- | --- | --- | --- | --- | --- | --- |
| GCTGCTAGGTCAGGTTGGTCAGCTTACGGGTACG | 1.11 | 0.781 | -0.122 | 0.397 | -0.0807 | 1.07 | 0.483 | 0.904 | -0.57 | 0.294 |
| AGAATGAGGTTATTAAGATCAGAGAATTGCGGTC | 1.56 | 1.62 | 0.0516 | 1.19 | 0.109 | 2.71 | 1.59 | 1.75 | 0.553 | 1.22 |
| GCTAGCAGGCCATTTGGGTCATTCAATGACGGGC | 0.317 | 0.0338 | -0.598 | 0.324 | -1.08 | 1.47 | 0.533 | 0.233 | -0.872 | -0.17 |
| ACTTACGGGTCAACGAGTTTATAGCACGCGTATA | 6.09 | 4.46 | 1.02 | 4.03 | 0.714 | 5.4 | 5.37 | 5.02 | 2.4 | 4.12 |
| TGAATGAGGTTATAAGATCAGGAAACGTTGCAAA | 1.24 | 1.53 | -0.511 | 1.5 | -0.0615 | 2.98 | 1.29 | 2.14 | 0.703 | 1.62 |
| ACTATTAGTTGAGACGAGGGAAACCGATAGGTTG | 0.194 | 0.0182 | -0.36 | -0.399 | -0.0748 | -0.349 | 0.531 | -0.165 | 0.215 | 0.291 |
| CCTAGCAGGCCAACCTGGGTCACTCAAGGCTTGA | 1.14 | 1.36 | -0.307 | 1.16 | -1.09 | 2.05 | 0.131 | 0.239 | -0.969 | -0.0466 |
| CCTAATGGGCCAAGGTCATTGATCAGTCAAAGCA | 3.25 | 3.17 | 1.04 | 2.93 | -0.303 | 3.86 | 2.44 | 3 | 0.651 | 2.34 |
| CGAACTCGGTCATTGACAGGACAGTGAATAGTAA | 1.78 | 1.2 | 0.283 | 0.401 | -0.271 | 1.07 | 0.725 | 0.451 | -0.134 | 0.0163 |
| TCTCGGAGGACACGAAGGTCATAGCTTTCCAGAG | 2.87 | 2.73 | 1.72 | 2.61 | -0.514 | 3.18 | 1.09 | 2.57 | 2.55 | 2.54 |
| ATATGTAGGTTATCGGGTCAATCAGTTTGCGCAT | 3.33 | 3.31 | 1.36 | 2.99 | 1.1 | 4.99 | 7.6 | 6.41 | 3.84 | 5.93 |
| CTTGCTAGGTCATGGTCAGCTAATCTACAGTATG | 3.63 | 2.86 | 0.466 | 1.66 | -0.00744 | 3.61 | 3.05 | 3.54 | 1.34 | 2.35 |
| CAAACTAGGTCAAAGTCAAAGTCGGTTTGTGCCA | 4.66 | 3.77 | 0.899 | 2.64 | 1.02 | 5.18 | 8.68 | 7.7 | 6.17 | 8.03 |
